A short description of test [1]: Her2 expression decrease, cell viability multiplex – SKBR3 breast tumor cells, AlphaScreen, ATP viability, primary screen (AID 461;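 active means Her2 level under about 52% in both replicate screens, with viability over 70% of control, limit read from the data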;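 on Her2 level: lower value means less Her2 protein in the cells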;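 on viability: percent of carrier control wells set as 100% viability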). The conditions noted are these: SKBR3 Her2 protein level, 18-24 h, measured here: SKBR3 viability, ATP luminescence, at 10 µM.
Test [2] concerns the target Receptor tyrosine-protein kinase erbB-2 (Homo sapiens) (UniProt P04626). The test is described as above. Particulars: 18-24 h, at 10 µM, stronger effect = lower value.
The nature of test [3]: reduced viability of SK-BR-3 breast cancer cells – cell-based, 24 h, human, pilot screen (AID 572;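 active means viability at or below 10% of carrier control in both of two separate runs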;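 further: compound exposure lasted between 18 and 24 h rather than exactly 24 h; 100% = carrier-treated control wells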). Particulars: SK-BR-3 viability, CellTiter-Glo luminescence, at 10 µM, stronger effect = lower value. Background: Cellular ATP, detected with luciferase, serves as a proxy for viable cell number.
Test [4] in a line: MRP1 drug-resistance reversers in H69AR cells – cell-based, doxorubicin co-treatment, pilot screen (AID 601). The conditions noted are these: CellTiter-Glo, 72 h, at 10 µM; for differential viability (reversal): stronger effect = higher value.
A short description of test [5]: yeast transport mutant growth inhibition pilot in 384-well plates, post-Golgi transport modulator project (AID 636; in the data active means inhibition above about 31%). Particulars: absorbance 615 nm, about 18 h, stronger effect = higher value.
Test [6] can be described thus: growth suppression of yeast trafficking mutant, preliminary HTS, modulators of trafficking downstream of Golgi apparatus project, 1536-format plate, OD 615 nm (AID 637; in the data active means inhibition above about 30%). The conditions noted are these: yeast transport mutant growth, absorbance 615 nm, 18 h; stronger effect = higher value.
Test [7] can be described thus: H69AR cell proliferation blockers – human, duplicate replicates, primary screen (AID 580;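 active means viability at or under a set limit in both replicates, limit being median viability minus 3 SD, cut at about 48% in these data, passing the limit was not always enough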;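 further: 100% = mean luminescence of untreated wells and 0% = no signal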). Particulars: H69AR lung tumor cells viability, ATP luminescence, 72 h; at 10 µM; stronger effect = lower value.
Test [8] can be described thus: HUVEC growth inhibition – cell-based, human, primary screen (AID 575;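 active means viability at or below 30% in both replicate assays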;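 further: 100% = median of untreated cell wells with 0.1% DMSO on each plate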). Particulars: HUVEC proliferation, CellTiter-Glo luminescence, 72 h; at 10 µM; stronger effect = lower value.
The nature of test [9]: S. cerevisiae growth inhibition in restrictive medium, OD615, pilot screen, restrictive growth control, yeast lifespan reduction project (AID 706;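 active means growth inhibition above a set limit, 3 SD over mean compound inhibition, in both replicates, cut at about 43% in these data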;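 further: modified DeaD lifespan yeast strain shifted to restrictive glucose medium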). Particulars: OD615, 48 h, at 10 µM, stronger effect = higher value.
The nature of test [10]: doxorubicin toxicity protection in MRP-1 cells – H69AR cells, CellTiter-Glo, duplicate, MRP-1 activator project, pilot screen (AID 807;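 active means viability increase at or above a cutoff of the median across tested compounds plus 3 SD, cut at about 8.5% in these data, passing the limit was not always enough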;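 further: compound pretreatment 18-22 h then 72 h combined with doxorubicin; 0% = doxorubicin alone and 100% = vehicle without doxorubicin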). Particulars: H69AR viability with doxorubicin, CellTiter-Glo luminescence; at 10 µM; stronger effect = higher value.
Test [11] can be described thus: viability of HCT116 without oncogenic beta-catenin – human colon tumor cells, pilot screen (AID 823;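 active means cell viability at or below a set limit in both duplicate runs, the limit being the all-compound median minus 4 SD, cut at about 23% in these data, passing the limit was not always enough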;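 further: 0% = wells killed by 20 µM Hyamine and 100% = untreated DMSO cell wells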). Particulars: HCT116 beta-catenin knockout viability, CellTiter-Glo, 60 h; at 10 µM; stronger effect = lower value.
The nature of test [12]: viability of PTEN-null HCT116 cells – cell-based, HCT116 clonal line, CellTiter-Glo, pilot screen (AID 824;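 active means viability at or below 27.92% in each of two runs, the all-compound median minus 4 SD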;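 further: 0% = 20 µM Hyamine control and 100% = vehicle cell control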). The conditions noted are these: HCT116 PTEN-deleted viability, 60 h, at 10 µM, stronger effect = lower value.
The nature of test [13]: RAM pathway blockade in budding yeast – dse1pr::URA3 reporter, 5-FOA selection, pilot screen (AID 869;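 active means inhibition over a set limit, the all-compound mean plus 3 SD, in both replicate runs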;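 further: 0% = DMSO wells with no growth and 100% = 10 µM 1-NA-PP1 with full growth; RAM network block rescues cells from 5-FOA so hits raise OD615 growth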). The conditions noted are these: S. cerevisiae dse1pr::URA3 5-FOA growth, OD615, 2 d; at 10 µM; stronger effect = higher value; strain carries analog-sensitive mutant Cbk1 kinase.
[14] abbreviates: H69AR cells + 2 uM doxorubicin, measured here: viability with 2 uM doxorubicin, stronger effect = lower value.
Where [15] appears, read: H69AR cells, compound alone cytotoxicity.

Inconclusive results are not listed. Calls of active or inactive are those of the source.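 How the source made its calls, unless noted: active means viability loss from added drug above about 55%, and viability with drug at most 40%, in both replicates (limit read from the data, passing the limit was not always enough); inconclusive means both conditions met in only one replicate; inactive means neither replicate meets both conditions.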

Receptor tyrosine-protein kinase erbB-2 (Homo sapiens), sequence (P04626 whole entry, looked up): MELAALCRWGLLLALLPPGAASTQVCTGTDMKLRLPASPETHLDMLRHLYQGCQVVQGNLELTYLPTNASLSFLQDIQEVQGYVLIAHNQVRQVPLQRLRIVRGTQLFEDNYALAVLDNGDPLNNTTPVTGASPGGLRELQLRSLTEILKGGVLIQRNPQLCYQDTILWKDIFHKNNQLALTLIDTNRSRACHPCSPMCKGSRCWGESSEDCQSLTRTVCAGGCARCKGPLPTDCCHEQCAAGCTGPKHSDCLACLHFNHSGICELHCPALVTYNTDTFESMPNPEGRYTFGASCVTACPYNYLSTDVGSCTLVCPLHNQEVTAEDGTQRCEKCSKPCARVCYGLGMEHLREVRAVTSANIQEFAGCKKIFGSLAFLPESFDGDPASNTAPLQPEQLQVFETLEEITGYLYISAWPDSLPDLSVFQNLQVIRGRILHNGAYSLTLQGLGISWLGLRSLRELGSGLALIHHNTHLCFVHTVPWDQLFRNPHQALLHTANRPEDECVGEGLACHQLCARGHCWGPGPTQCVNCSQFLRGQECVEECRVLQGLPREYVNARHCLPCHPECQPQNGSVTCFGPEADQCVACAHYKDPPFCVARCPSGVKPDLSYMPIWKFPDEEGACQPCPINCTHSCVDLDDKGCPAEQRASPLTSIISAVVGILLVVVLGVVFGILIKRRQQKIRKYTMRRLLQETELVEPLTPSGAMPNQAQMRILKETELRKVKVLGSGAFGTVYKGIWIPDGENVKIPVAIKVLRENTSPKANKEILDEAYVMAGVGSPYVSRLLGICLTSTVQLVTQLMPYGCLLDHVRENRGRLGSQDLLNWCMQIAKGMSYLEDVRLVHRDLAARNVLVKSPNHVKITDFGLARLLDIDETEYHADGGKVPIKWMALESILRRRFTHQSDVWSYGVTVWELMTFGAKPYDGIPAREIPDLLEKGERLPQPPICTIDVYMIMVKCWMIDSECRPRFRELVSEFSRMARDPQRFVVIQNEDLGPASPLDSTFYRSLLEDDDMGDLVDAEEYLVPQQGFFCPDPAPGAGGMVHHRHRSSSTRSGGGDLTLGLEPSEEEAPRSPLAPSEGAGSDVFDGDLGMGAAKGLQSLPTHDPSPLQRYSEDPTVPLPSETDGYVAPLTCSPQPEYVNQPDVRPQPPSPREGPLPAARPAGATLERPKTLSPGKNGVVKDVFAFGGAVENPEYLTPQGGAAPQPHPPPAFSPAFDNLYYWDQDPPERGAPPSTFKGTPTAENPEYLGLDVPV

On to `CCn1c2ccccc2c2cc(N)ccc21`, for which the viability (usually a read-out of living cells in per cent, often relative to untreated cells) in test [1] is 117%; in [3] it was 117% (inactive); in test [4] (setting [14]) it was 56.8%; in [4] (setting [15]), 50%. For the same compound, the Her2 level in test [2] was 91.5% (inactive). In addition, the differential viability (reversal) in [4] (H69AR cells + 2 uM doxorubicin) is -6.75% (inactive). Moreover, the values for the inhibition in test [5] and in [6] were -5.73% (inactive) and 1.59% (inactive), respectively.
Take `Oc1ccc(N2CCN(C(c3ccncc3)c3nnnn3C3CCCC3)CC2)cc1` (stereo not given): the viability is 76% in test [1]; 76% (inactive) in test [3]; 91.9% (inactive) in [7]; 87.6% in [4] (setting [14]); 91.9% in test [4] (setting [15]). Besides, in [2], the Her2 level is 82.5% (inactive). Also, in test [4] (H69AR cells + 2 uM doxorubicin), the differential viability (reversal) is 4.33% (inactive). For the same compound, the results for the inhibition in [5] and in test [6] were -5.2% (inactive) and 2.58% (inactive), respectively.
With `C=C(C)COc1ccc(-c2nc(N)ncc2-c2ccc(OC)cc2)c(O)c1`, the viability was 160% in [1], 160% (inactive) in test [3], 31.8% in test [4] (setting [14]) and 33.2% in test [4] (setting [15]). For the same compound, the Her2 level in test [2] is 73% (inactive). The differential viability (reversal) in test [4] (H69AR cells + 2 uM doxorubicin) is 1.44% (inactive). The inhibition (commonly the change of the read-out against control, counted positive when it falls) was -1.56% (inactive) in test [5] and 7.17% (inactive) in [6].
Turning to `Cn1c(=O)n(CCN2CCOCC2)c(=O)c2c1nc1n2CCN1c1ccccc1`, the viability in test [1] was 41.5%; in test [8], 52.8% (inactive); in test [7], 67.9% (inactive); in [4] (setting [14]), 63.5%; in test [4] (setting [15]) it was 67.9%. For the same compound, the Her2 level in [2] was 102% (inactive). Moreover, in test [4] (H69AR cells + 2 uM doxorubicin), the differential viability (reversal) is 4.43% (inactive). Besides, the inhibition in test [5] is 3.51% (inactive); in test [6] it was -2.54% (inactive).
As for `CNCCC=C1c2ccccc2CCc2ccccc21`, the viability in test [3] was 23%; in test [8], 71.6% (inactive); in test [7], 80.1% (inactive); in [4] (setting [14]) it was 75.5%; in [4] (setting [15]), 80.1%. Besides, in test [4] (H69AR cells + 2 uM doxorubicin), the differential viability (reversal) was 4.63% (inactive).
Regarding `Cc1cc(C)nc(N(C#N)CC(=O)N2CCC(C(N)=O)CC2)n1`, the viability in [3] is 104% (inactive); in [8], 85.9% (inactive); in test [7], 98.6% (inactive); in test [4] (setting [14]) it was 94.5%; in test [4] (setting [15]) it was 98.6%. Moreover, the differential viability (reversal) in test [4] (H69AR cells + 2 uM doxorubicin) was 4.1% (inactive). Also, the inhibition was -7.95% (inactive) in [5] and 1.45% (inactive) in [6].
Turning to `CCOC(=O)c1c(C)oc2c1c1c(c3ccccc32)OCN(Cc2cccnc2)C1`, the viability in [1] was 83.5%; in test [3], 83.5% (inactive); in test [4] (setting [14]) it was 21.8%; in test [4] (setting [15]), 51.6%. In addition, the Her2 level in test [2] is 75% (inactive). Further, the differential viability (reversal) in [4] (H69AR cells + 2 uM doxorubicin) is 29.8% (inactive). Besides, the results for the inhibition in [5] and in [6] were -0.39% (inactive) and -5.33% (inactive), respectively.
With `CN(C)CCCN1c2ccccc2Sc2ccccc21`, the viability was 66.5% (inactive) in test [3]; 74.2% (inactive) in [8]; 74.7% (inactive) in test [7]; 83% in test [4] (setting [14]); 74.7% in test [4] (setting [15]). Also, the differential viability (reversal) in test [4] (H69AR cells + 2 uM doxorubicin) is -8.33% (inactive).
As for `COC(=O)c1c(NC(=O)CSc2nnnn2C)sc(C)c1C`, the viability in [3] is 96% (inactive); in test [8], 84.9% (inactive); in test [7], 92.5% (inactive); in test [4] (setting [14]), 88.1%; in test [4] (setting [15]), 92.5%. In [4] (H69AR cells + 2 uM doxorubicin), the differential viability (reversal) is 4.44% (inactive). The inhibition in test [5] was 0.14% (inactive); in [6], -2% (inactive).
Consider `CCN1CCN(Cc2nc3c(c(=O)[nH]c(=O)n3C)n2Cc2ccccc2Cl)CC1`, for which the viability in [1] is 80.5%; in [8] it was 87.9% (inactive); in test [7], 92% (inactive); in test [4] (setting [14]), 96.2%; in test [4] (setting [15]) it was 92%. Further, in test [2], the Her2 level is 114% (inactive). Also, the differential viability (reversal) in test [4] (H69AR cells + 2 uM doxorubicin) is -4.17% (inactive). For the same compound, the inhibition was -0.51% (inactive) in test [5] and -3.17% (inactive) in test [6].
On to `CCOC(=O)c1cnn(-c2ncnc3c2cnn3Cc2ccccc2)c1N`, for which the viability in [1] was 99.5%; in [3] it was 99.5% (inactive); in test [7] it was 17.2% (active); in [4] (setting [14]) it was 31.5%; in test [4] (setting [15]), 17.2%. Further, in test [2], the Her2 level is 84.5% (inactive). The differential viability (reversal) in test [4] (H69AR cells + 2 uM doxorubicin) was -14.3% (inactive). Moreover, the inhibition was -5.33% (inactive) in [5] and -2.58% (inactive) in test [6].
In the case of `Cc1nc2ccccc2c(=O)n1NC(=O)Nc1ccccc1`, the viability was 111% (inactive) in test [3]; 95.1% (inactive) in test [8]; 107% (inactive) in [7]; 96% in [4] (setting [14]); 107% in [4] (setting [15]). For the same compound, the differential viability (reversal) in [4] (H69AR cells + 2 uM doxorubicin) is 10.6% (inactive). For the same compound, the inhibition is -1.2% (inactive) in test [5] and -1.82% (inactive) in test [6].
`N#Cc1ccccc1Cn1c(=O)n(Cc2ccc(C(=O)NCc3ccco3)cc2)c(=O)c2sccc21`: the viability in test [1] is 75.5%; in [3], 75.5% (inactive); in test [7], 77.8% (inactive); in [4] (setting [14]), 68.3%; in test [4] (setting [15]) it was 77.8%; in test [11], 91.3% (inactive). In addition, the viability in [12] was 79.5% (inactive). The Her2 level in [2] is 80% (inactive). Besides, the differential viability (reversal) in [4] (H69AR cells + 2 uM doxorubicin) was 9.52% (inactive). Besides, the inhibition was -1.28% (inactive) in test [5], -1.67% (inactive) in test [6] and 2.11% (inactive) in [13]. Moreover, in test [9], the growth inhibition was -22.5% (inactive). Also, the viability increase in test [10] is -4.44% (inactive).

These data come from PubChem BioAssay.
